Source: PubChem BioAssay
Calls of active or inactive are those of the source.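 How the source made its calls, unless noted: active means inhibition over a set limit, the all-compound mean plus 3 SD, in both replicate runs; inconclusive means over that limit in just one replicate run; inactive means at or under that limit in both runs.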

Assay: inhibitors of the yeast RAM network, pilot screen, dse1pr::URA3 reporter, 5-FOA selection (AID 869);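 further: 0% = DMSO wells with no growth and 100% = 10 µM 1-NA-PP1 with full growth; RAM network block rescues cells from 5-FOA so hits raise OD615 growth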
Conditions: S. cerevisiae dse1pr::URA3 5-FOA growth, OD615, 2 d; at 10 µM; stronger effect = higher value; strain carries analog-sensitive mutant Cbk1 kinase

Q: Which inhibition does the source give for COc1ccccc1NC1C=CS(=O)(=O)C1 (stereo not given) here?
A: 0.335% (inactive)

Q: With COc1ccccc1CNC(=O)c1cnc2sccn2c1=O as the compound, how does the inhibition read?
A: 2.37% (inactive)

Q: Which inhibition does the source give for CCOc1ccccc1N1C(=O)c2cccnc2C1=O here?
A: 1.04% (inactive)

Q: Which inhibition does the source give for COc1ccc(NC(=O)c2c(-c3ccccc3)noc2C)c(OC)c1 here?
A: 0.895% (inactive)

Q: With COc1ccc(NC(=O)C2CCCN(S(=O)(=O)c3cccc4cccnc34)C2)cc1 (stereo not given) as the compound, how does the inhibition read?
A: 2.36% (inactive)

Q: Which inhibition does the source give for COCCCNC(=O)c1cc2c(-c3ccc(Cl)cc3)nn(C)c2s1 here?
A: 3.08% (inactive)

Q: Which inhibition does the source give for CSc1nnc(NC(=O)c2cc3ccccc3oc2=O)s1 here?
A: 1.24% (inactive)

Q: Which inhibition does the source give for CCC(CC)C(=O)Nc1cc(=O)n(C)c(=O)n1C here?
A: 0.18% (inactive)

Q: Which inhibition does the source give for CNc1nc(C)nc(-c2ccccc2O)n1 here?
A: 0.84% (inactive)

Q: Which inhibition does the source give for Cc1ccc(C)c(NC(=O)CS(=O)(=O)c2cn(C)c3ccccc23)c1 here?
A: 0.025% (inactive)

Q: For CC1(C)Cc2c(sc3c2c(=N)n(Cc2ccco2)c(=O)n3Cc2ccc(Cl)cc2)CO1, which inhibition is on record?
A: 1.69% (inactive)

Q: Which inhibition does the source give for CCOC(=O)c1sc(NC(=O)COC(=O)c2ccco2)nc1C here?
A: 1.39% (inactive)

Q: With CN(C)CCNC(=O)c1cc2cc(Br)ccc2oc1=O as the compound, how does the inhibition read?
A: 0.755% (inactive)

Q: Which inhibition does the source give for Cn1c2c(c(=O)n(C)c1=O)C1c3ccccc3OCC1C(C)(C)O2 (stereo not given) here?
A: -0.05% (inactive)

Q: With Cc1onc(-c2ccccc2Cl)c1C(=O)Nc1ccc(S(=O)(=O)N2CCCC2)cc1 as the compound, how does the inhibition read?
A: 1.72% (inactive)

Q: Which inhibition does the source give for COc1ccc(C2C(C(=O)NCc3cccnc3)c3ccccc3C(=O)N2C)cc1OC (stereo not given) here?
A: 1.71% (inactive)

Q: Which inhibition does the source give for CC(=O)c1c(C)cc(C)c(CSc2nc(C)cc(=O)[nH]2)c1C here?
A: 0.245% (inactive)

Q: Which inhibition does the source give for CCOC(=O)C1CCCN(C(=O)Cn2nc(CC)n3c(cc4sccc43)c2=O)C1 (stereo not given) here?
A: 1.33% (inactive)

Q: For CCCCN(C)C(=O)C(Cc1ccccc1)NS(=O)(=O)c1ccc2c(c1)CCC(=O)N2 (stereo not given), which inhibition is on record?
A: 1.44% (inactive)

Q: For CC(C)Sc1nnc(Cn2c(=O)sc3ccccc32)n1-c1ccccc1, which inhibition is on record?
A: -0.63% (inactive)

Q: Which inhibition does the source give for Cc1csc(C(C#N)C(=O)c2cc3ccccc3o2)n1 (stereo not given) here?
A: 2.67% (inactive)

Q: With O=C(O)c1ccc(Cl)c2c1C1C=CCC1C(c1ccccn1)N2 (stereo not given) as the compound, how does the inhibition read?
A: 2.31% (inactive)

Q: With CCCCOC(=O)Nc1ccccc1C(N)=O as the compound, how does the inhibition read?
A: 1.07% (inactive)

Q: With CCOC(=O)C1CCCN(C(=O)Cn2nc(Cc3cccnc3)c3ccccc3c2=O)C1 (stereo not given) as the compound, how does the inhibition read?
A: 2.21% (inactive)

Q: Which inhibition does the source give for CCN1C(=O)c2ccccc2S(=O)c2ccc(C(=O)NCCCN3CCCC3=O)cc21 (stereo not given) here?
A: 0.64% (inactive)

Q: Which inhibition does the source give for CCCCCOC(=O)NCC(O)c1ccccc1 (stereo not given) here?
A: 2.22% (inactive)

Q: Which inhibition does the source give for O=C(NCC(c1ccc(F)cc1)N1CCOCC1)c1ccc(Br)o1 (stereo not given) here?
A: 2.88% (inactive)

Q: With CCOC(=O)N1CCC(N2CC34C=CC(O3)C(C(=O)Nc3ccc(C)cc3)C4C2=O)CC1 (stereo not given) as the compound, how does the inhibition read?
A: 1.33% (inactive)

Q: With O=C(CSc1cn(Cc2ccccc2)c2ccccc12)Nc1nccs1 as the compound, how does the inhibition read?
A: 1.73% (inactive)

Q: With O=C(CN1CCN(c2ncccn2)CC1)N1CCN(C(c2ccccc2)c2ccccc2)CC1 as the compound, how does the inhibition read?
A: 1.64% (inactive)

Q: With CCOC(=O)N1CCC(NC(=O)c2cc3ccccn3n2)CC1 as the compound, how does the inhibition read?
A: 1.8% (inactive)

Q: Which inhibition does the source give for O=P(O)(CCc1ccccn1)CN1CCOCC1 here?
A: 2.73% (inactive)

Q: For CCCc1cc(C(=O)Nc2cc(OC)c(Cl)cc2OC)no1, which inhibition is on record?
A: 0.45% (inactive)

Q: With CCN(CC)C(=O)CCCOc1ccc(Cl)cc1Cl as the compound, how does the inhibition read?
A: -0.905% (inactive)

Q: With CCOC(=O)c1ccc(NC(=O)C2C3C=CC(C3)C2C(=O)O)cc1 (stereo not given) as the compound, how does the inhibition read?
A: 0.29% (inactive)

Q: With Cc1ccc(C2=[N+]([O-])C3(CCCCC/C3=N\O)N(O)C2(C)C)o1 (stereo not given) as the compound, how does the inhibition read?
A: -0.505% (inactive)

Q: With Cc1ccc(N(C)C(=O)N2CCN(S(=O)(=O)c3ccc(C)cc3)CC2)cc1 as the compound, how does the inhibition read?
A: 0.215% (inactive)

Q: For COc1ccc(OC)c(NC(=O)Cn2cnc3c(cnn3-c3ccccc3)c2=O)c1, which inhibition is on record?
A: 1.27% (inactive)

Q: With CC1CCCCC1NC(=O)CCS(=O)(=O)c1cccc2nonc12 (stereo not given) as the compound, how does the inhibition read?
A: -0.06% (inactive)

Q: With O=C(NCCSCc1ccco1)c1ccc(CN2CCOCC2)cc1 as the compound, how does the inhibition read?
A: 1.59% (inactive)

Assay: RAM signaling pathway blockade in yeast – S. cerevisiae, Pdr1DBD-CYC8 efflux-inhibited sensitized strain, primary screen (AID 1298;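 active means RAM network inhibition above 8.4% in each of two replicates, 3 SD over the compound average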;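 further: 0% = DMSO untreated cells without growth and 100% = 10 µM 1-NA-PP1 full growth; higher means more yeast growth rescued from 5-FOA killing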)
Conditions: S. cerevisiae cbk1-as DSE1-URA3 strain, 5-FOA growth OD615, 2 d; at 50 µM; stronger effect = higher value

Q: With COc1ccccc1NC1C=CS(=O)(=O)C1 (stereo not given) as the compound, how does the RAM network inhibition read?
A: 4.65% (inactive)

Q: For COc1ccccc1CNC(=O)c1cnc2sccn2c1=O, which RAM network inhibition is on record?
A: 2.72% (inactive)

Q: For CCOc1ccccc1N1C(=O)c2cccnc2C1=O, which RAM network inhibition is on record?
A: 10.2% (inactive)

Q: With COc1ccc(NC(=O)c2c(-c3ccccc3)noc2C)c(OC)c1 as the compound, how does the RAM network inhibition read?
A: 3.75% (inactive)

Q: Which RAM network inhibition does the source give for COc1ccc(NC(=O)C2CCCN(S(=O)(=O)c3cccc4cccnc34)C2)cc1 (stereo not given) here?
A: 6.27% (inactive)

Q: Which RAM network inhibition does the source give for COCCCNC(=O)c1cc2c(-c3ccc(Cl)cc3)nn(C)c2s1 here?
A: 3.67% (inactive)

Q: With CSc1nnc(NC(=O)c2cc3ccccc3oc2=O)s1 as the compound, how does the RAM network inhibition read?
A: 4.01% (inactive)

Q: Which RAM network inhibition does the source give for CCC(CC)C(=O)Nc1cc(=O)n(C)c(=O)n1C here?
A: -2.19% (inactive)

Q: Which RAM network inhibition does the source give for CNc1nc(C)nc(-c2ccccc2O)n1 here?
A: 4.49% (inactive)

Q: With Cc1ccc(C)c(NC(=O)CS(=O)(=O)c2cn(C)c3ccccc23)c1 as the compound, how does the RAM network inhibition read?
A: 1.3% (inactive)

Q: With CC1(C)Cc2c(sc3c2c(=N)n(Cc2ccco2)c(=O)n3Cc2ccc(Cl)cc2)CO1 as the compound, how does the RAM network inhibition read?
A: 4.49% (inactive)

Q: With CCOC(=O)c1sc(NC(=O)COC(=O)c2ccco2)nc1C as the compound, how does the RAM network inhibition read?
A: 4.87% (inactive)

Q: Which RAM network inhibition does the source give for CN(C)CCNC(=O)c1cc2cc(Br)ccc2oc1=O here?
A: 2.26% (inactive)

Q: For Cn1c2c(c(=O)n(C)c1=O)C1c3ccccc3OCC1C(C)(C)O2 (stereo not given), which RAM network inhibition is on record?
A: 0.68% (inactive)

Q: Which RAM network inhibition does the source give for Cc1onc(-c2ccccc2Cl)c1C(=O)Nc1ccc(S(=O)(=O)N2CCCC2)cc1 here?
A: 4.75% (inactive)

Q: With COc1ccc(C2C(C(=O)NCc3cccnc3)c3ccccc3C(=O)N2C)cc1OC (stereo not given) as the compound, how does the RAM network inhibition read?
A: -0.99% (inactive)

Q: With CC(=O)c1c(C)cc(C)c(CSc2nc(C)cc(=O)[nH]2)c1C as the compound, how does the RAM network inhibition read?
A: 2.49% (inactive)

Q: For CCOC(=O)C1CCCN(C(=O)Cn2nc(CC)n3c(cc4sccc43)c2=O)C1 (stereo not given), which RAM network inhibition is on record?
A: 8.75% (inactive)

Q: For CCCCN(C)C(=O)C(Cc1ccccc1)NS(=O)(=O)c1ccc2c(c1)CCC(=O)N2 (stereo not given), which RAM network inhibition is on record?
A: 6.27% (inactive)

Q: For CC(C)Sc1nnc(Cn2c(=O)sc3ccccc32)n1-c1ccccc1, which RAM network inhibition is on record?
A: 5.84% (inactive)

Q: With Cc1csc(C(C#N)C(=O)c2cc3ccccc3o2)n1 (stereo not given) as the compound, how does the RAM network inhibition read?
A: 0.32% (inactive)

Q: For O=C(O)c1ccc(Cl)c2c1C1C=CCC1C(c1ccccn1)N2 (stereo not given), which RAM network inhibition is on record?
A: 1.25% (inactive)

Q: Which RAM network inhibition does the source give for CCCCOC(=O)Nc1ccccc1C(N)=O here?
A: 1.72% (inactive)

Q: With CCOC(=O)C1CCCN(C(=O)Cn2nc(Cc3cccnc3)c3ccccc3c2=O)C1 (stereo not given) as the compound, how does the RAM network inhibition read?
A: 2.19% (inactive)

Q: For CCN1C(=O)c2ccccc2S(=O)c2ccc(C(=O)NCCCN3CCCC3=O)cc21 (stereo not given), which RAM network inhibition is on record?
A: -1.15% (inactive)

Q: Which RAM network inhibition does the source give for CCCCCOC(=O)NCC(O)c1ccccc1 (stereo not given) here?
A: 5.59% (inactive)

Q: For O=C(NCC(c1ccc(F)cc1)N1CCOCC1)c1ccc(Br)o1 (stereo not given), which RAM network inhibition is on record?
A: 1.24% (inactive)

Q: Which RAM network inhibition does the source give for CCOC(=O)N1CCC(N2CC34C=CC(O3)C(C(=O)Nc3ccc(C)cc3)C4C2=O)CC1 (stereo not given) here?
A: 2.54% (inactive)

Q: For O=C(CSc1cn(Cc2ccccc2)c2ccccc12)Nc1nccs1, which RAM network inhibition is on record?
A: 0.83% (inactive)

Q: For O=C(CN1CCN(c2ncccn2)CC1)N1CCN(C(c2ccccc2)c2ccccc2)CC1, which RAM network inhibition is on record?
A: 0.61% (inactive)

Q: Which RAM network inhibition does the source give for CCOC(=O)N1CCC(NC(=O)c2cc3ccccn3n2)CC1 here?
A: 0.26% (inactive)

Q: With O=P(O)(CCc1ccccn1)CN1CCOCC1 as the compound, how does the RAM network inhibition read?
A: 1.09% (inactive)

Q: Which RAM network inhibition does the source give for CCCc1cc(C(=O)Nc2cc(OC)c(Cl)cc2OC)no1 here?
A: 7.36% (inactive)

Q: For CCN(CC)C(=O)CCCOc1ccc(Cl)cc1Cl, which RAM network inhibition is on record?
A: 0.45% (inactive)

Q: Which RAM network inhibition does the source give for CCOC(=O)c1ccc(NC(=O)C2C3C=CC(C3)C2C(=O)O)cc1 (stereo not given) here?
A: 1.09% (inactive)

Q: With Cc1ccc(C2=[N+]([O-])C3(CCCCC/C3=N\O)N(O)C2(C)C)o1 (stereo not given) as the compound, how does the RAM network inhibition read?
A: 1.01% (inactive)

Q: For Cc1ccc(N(C)C(=O)N2CCN(S(=O)(=O)c3ccc(C)cc3)CC2)cc1, which RAM network inhibition is on record?
A: 6.2% (inactive)

Q: With COc1ccc(OC)c(NC(=O)Cn2cnc3c(cnn3-c3ccccc3)c2=O)c1 as the compound, how does the RAM network inhibition read?
A: 0.95% (inactive)

Q: For CC1CCCCC1NC(=O)CCS(=O)(=O)c1cccc2nonc12 (stereo not given), which RAM network inhibition is on record?
A: 0.88% (inactive)

Q: For O=C(NCCSCc1ccco1)c1ccc(CN2CCOCC2)cc1, which RAM network inhibition is on record?
A: 2.06% (inactive)
